In the library only some 19% were active in any assay of this set; here they are far more common.
RORgamma inh: blocks mouse ROR gamma transcriptional activity; Drosophila S2 Gal4-RORgamma UAS-luciferase reporter, 20 h; Potency, µM (series often up to 53.6 µM), inactives show at the highest dose activity change, negative = inhibition, actives largely listed as inhibitors; P51450; 310,000 tested, 5.4% active; also: nearly all actives have a fitted effect of over 60% in size
Target sequence (P51450 whole entry, looked up, the tested form may be a part): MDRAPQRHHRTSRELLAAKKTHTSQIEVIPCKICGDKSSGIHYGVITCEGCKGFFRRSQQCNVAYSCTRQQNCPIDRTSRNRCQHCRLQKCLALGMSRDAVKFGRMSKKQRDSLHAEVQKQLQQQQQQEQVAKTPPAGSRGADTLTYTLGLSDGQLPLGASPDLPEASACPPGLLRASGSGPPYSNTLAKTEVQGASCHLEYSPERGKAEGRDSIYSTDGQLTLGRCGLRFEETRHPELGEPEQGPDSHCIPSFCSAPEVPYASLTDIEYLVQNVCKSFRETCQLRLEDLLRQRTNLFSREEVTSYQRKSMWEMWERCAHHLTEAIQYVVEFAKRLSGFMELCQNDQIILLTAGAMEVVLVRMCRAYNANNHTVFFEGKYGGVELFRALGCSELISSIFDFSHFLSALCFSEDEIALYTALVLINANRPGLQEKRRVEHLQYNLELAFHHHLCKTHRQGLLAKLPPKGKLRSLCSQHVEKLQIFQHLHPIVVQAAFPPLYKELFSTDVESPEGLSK
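Stably transfected Drosophila Schneider cells are the test system, with ROR gamma fused to Gal4 and luciferase under UAS control; luminescence is read after 20 hr of 700 uM copper sulfate induction at ambient temperature.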
DT40 TDP1 CPT: growth inhibition of DT40 Tdp1-/-;hTDP1 cells with camptothecin (screen for TDP1 inhibitors) | 420,000 tested, 12% active | chicken DT40 Tdp1-/-;hTDP1 cells + 20 nM CPT, ATP luminescence, 48 h | Potency, µM (titrated, usually from 46.2 µM), inactives show at the top dose activity change, negative = growth inhibition, most hits filed as inhibitors; also: nearly all actives have a fitted effect of over 55% in size
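Cell growth measured by CellTiter-Glo luminescence after a minimum 48 h, 37 C compound exposure with 20 nM CPT in Tdp1-knockout DT40 cells stably expressing hTDP1, seeded 400/well; qHTS titration format.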
TDP1 cell noCPT: qHTS for Inhibitors of human tyrosyl-DNA phosphodiesterase 1 (TDP1): qHTS in cells in absence of CPT | 420,000 tested, 15% active | DT40 Tdp1-/- hTDP1 cells, no CPT, ATP luminescence, 48 h | Potency, µM (doses to about 46.2 µM), without a hit: top-dose activity change, negative = growth inhibition, actives largely listed as inhibitors; also: nearly all actives have a fitted effect of over 55% in size
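Luminescent ATP content (CellTiter-Glo) served as the growth readout. Knockout chicken DT40 cells expressing human TDP1 were exposed to compounds without camptothecin for a minimum 48 hr at 37 °C.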
TDP1 block: blocks human tyrosyl-DNA phosphodiesterase 1; 350,000 tested, 0.28% active; Potency, µM (doses to about 130 µM), inactives show at the top dose activity change, negative = inhibition, hits mostly inhibitors; AID 485290; recombinant TDP1, AlphaScreen DNA substrate cleavage; also: nearly all actives have a fitted effect of over 40% in size
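Tdp1 1 nM final; 15 min RT w/ cpd; substrate 15 nM, 5 min; beads 10 ug/ml, 10 min; AlphaScreen read. Neg ctrl: no enzyme.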
VP16 counter: inhibits Gal4-VP16 luciferase reporter, ROR gamma counter-screen; Drosophila S2 Gal4-VP16 UAS-luciferase, luminescence, 20 h; AID 2546; Potency, µM (highest dose often 53.6 µM), for the others: top-dose activity, negative = inhibition, most hits filed as inhibitors; 310,000 tested, 3.5% active;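 also: Gal4-VP16 expression switched on by copper sulfate through the metallothionein promoter; nearly all actives have a fitted effect of over 50% in size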
Active calls of the source: *; ? = inconclusive; . = no result shown; ! = not confirmed by another sample; [ ] = another dose, or the depositor's remark. Calls follow the shape of the dose curve; as a rule, active = well fitted curve in the direction sought with a large enough effect; inconclusive = small, poorly fitted or top-dose-only effect, or another doubt; inactive = no such curve, though single readings can be large; an effect the other way counts as inactive or inconclusive. % is scaled to controls: 0 for no effect and ±100 for the full control effect; potency is read from the fitted curve at half-maximal effect.

SMILES	RORgamma inh	DT40 TDP1 CPT	TDP1 cell noCPT	TDP1 block	VP16 counter
CCCCSc1nc2sc3c(c2c(=O)n1-c1ccc(OC)cc1)CCN(C)C3	-11.2%	?	?	.	-5.2%
C=CCn1c(=NC(=O)CN2C(=O)CCC2=O)sc2cc(S(N)(=O)=O)ccc21	9.0%	16.9%	-12.5%	4.2%	-2.3%
S=C1Cc2ccccc2C(c2ccc(Cl)cc2)N1 (stereo not given)	6.31µM*	?	23.1µM*	.	5.62µM*
C/C=C(\C)CN1CCC(n2nccc2NC(=O)c2ccc(OC)cc2)CC1	-12.9%	-17.5%	4.0%	-2.7%	?
CCCn1c(=N)n(CC(O)c2ccco2)c2ccccc21 (stereo not given)	-5.6%	?	?	2.1%	5.1%
CC(=O)c1cccc(OCC(=O)N2CCN(c3ccc(C(F)(F)F)cn3)CC2)c1	65.3%	?	14.6µM*	6.3%	-2.9%
COc1ccc(CCNc2ccc(C(CC(N)=O)NC(=O)c3cc(OC)ccc3OC)cc2[N+](=O)[O-])cc1 (stereo not given)	?	25.9µM*	?	.	-1.4%
O=C(O)Cc1cc(I)c(Oc2ccc(O)c(I)c2)c(I)c1	39.0%	3.3%[21.1 µM]	-0.3%[21.1 µM]	8.2%	-0.9%
COc1ccc(CCNS(=O)(=O)c2csc(C(N)=O)c2)cc1OC	-3.0%	-2.2%	?	0.4%	5.3%
CCc1cc(-c2[nH]ncc2-c2ccc([N+](=O)[O-])cc2)c(O)cc1OC	12.6µM*	?	?	.	20µM*
CCCSc1ccc([C@H]2N[C@@](C)(C(=O)OC)[C@H]3C(=O)N(C)C(=O)[C@@H]23)cc1	.	-29.4%	-29.8%	-3.2%	.
COc1ccc(CC(=O)Nc2ccc(-c3noc(-c4ccccc4OC)n3)cc2)cc1	-5.8%	?	?	-2.2%	11.9%
CC(O)(c1cccc(F)c1)c1nc(-c2cccc3cccnc23)cs1 (stereo not given)	.	?	25.9µM*	.	.
OC(COc1c(F)cc(Br)cc1F)CN1CCN(c2ccc(F)cc2)CC1 (stereo not given)	3.3%	?	18.4µM*	6.1%	?
O=C(NCc1cccc(Cl)c1)c1ccc(NC(=O)N2CC3CCCN3c3ccccc32)cc1 (stereo not given)	.	23.1µM*	13µM*	10.5%	.
CCc1ccc(OCCNC(=O)c2ccccc2SCc2ccccc2)cc1	34.0%	?	20.6µM*	-3.1%	-3.5%
CCC(=O)Nc1sc(Cc2ccc3c(c2)OCO3)c(C)c1C(N)=O	30.9%	?	?	-3.1%	?
Cn1c(NC(=O)c2cccs2)c(-c2cccs2)c(=O)c2ccccc21	0.0%	23.1µM*	-26.9%	1.9%	-1.6%
C[C@H](CO)N1C[C@H](C)[C@@H](CN(C)S(=O)(=O)c2cn(C)cn2)Oc2ccc(NC(=O)Nc3ccccc3)cc2C1=O	.	?	-10.7%	1.6%	.
COc1ccc(C)cc1NC(=O)c1nnn(-c2c(C)cccc2C)c1C	.	?	16.4µM*	8.6%	.
CCCNC(=O)CCn1c(=S)oc2ccccc21	13.3%	9.2µM*	?	.	-2.4%
O=C(Cn1ccc2cc(S(=O)(=O)N3CCCCC3)ccc21)NCc1cccc(Cl)c1	.	?	?	8.5%	.
CCOC(=O)[C@]12CCC=C1N(Cc1ccc(Cl)cc1Cl)C(=O)[C@H](CC(=O)NCCC(C)C)C2	.	?	20.6µM*	.	.
NC(=O)C1CCN(C2=C(Cl)C(=O)c3ccccc3C2=O)CC1	-22.9%	2.31µM*	2.91µM*	-4.8%	0.0%
COc1ccc(-c2noc(-c3cccnc3N3CCN(c4ccc(OC)cc4)CC3)n2)cc1	.	14.6µM*	8.2µM*	5.7%	.
SMILES	RORgamma inh	DT40 TDP1 CPT	TDP1 cell noCPT	TDP1 block	VP16 counter
Cc1ccc2nc(Nc3ccc(Cl)cc3)c3nncn3c2c1	8.2%	?	?	.	-11.6%
COc1ccccc1C(=O)N1CCN(c2cccc(Cl)c2)CC1	2.8%	1.84µM*	1.64µM*	5.8%	-9.8%
CCOc1ccccc1OCCOCCN1CCN(Cc2ccccc2)CC1	4.9%	?	?	.	-5.1%
O=C(CSc1cccc2cccnc12)N/N=C/c1ccc(O)cc1	0.2%	?	?	.	4.0%
S=C(NC1CC2CCC1C2)N1CCN(c2cccc(Cl)c2)CC1 (stereo not given)	22.4µM*	?	?	-0.6%	-14.1%
CCCC(=O)Nc1ccc(OC[C@@H](O)CNC(C)C)c(C(C)=O)c1	2.5%[2.98 µM]	.	.	11.3%[21 µM]	2.0%[17 µM]
CC1(C)CC(=O)C2=C(C1)NC(SCC(=O)Nc1ccccc1)=C(C#N)C2c1ccco1 (stereo not given)	?	?	?	6.6%	-28.8%
Cc1ccc(CNC(=O)c2ccc(N3CCC4(CC3)CC(c3cccc(Br)c3)=NO4)c(NC(=O)c3ccc(Cl)c([N+](=O)[O-])c3)c2)cc1	.	7.9%	-3.0%	1.8%	.
CCOC(=O)C1=C(CN(C)Cc2ccccc2)NC(=O)NC1c1ccc(OC)cc1 (stereo not given)	.	?	?	-2.5%	.
Cn1cc(C(=O)N/N=C/C(Br)=C/c2ccccc2)ccc1=O	?	3.26µM*	2.31µM*	5.8%	?
COc1ccc(Cl)cc1Nc1nc(-c2sc(NC(=O)C(C)(C)C)nc2C)cs1	?	5.17µM*	3.66µM*	-5.9%	7.08µM*
CCOc1ccc(NC(=O)CN(C)C(=O)Cn2c(=O)oc3ccccc32)cc1OCC	.	-2.2%	4.3%	-3.1%	.
Cn1c(=O)[nH]c2cc(-c3noc(-c4ccc(Br)cc4)n3)ccc21	.	-10.4%	-7.7%	-1.1%	.
CCCSCCCNC(=O)c1cc2n(n1)CCCN(Cc1ccc(C)cc1)C2=O	.	18.4µM*	?	1.2%	.
O=C(COc1ccc2cc(Br)ccc2c1)N1CCOCC1	.	14.6µM*	?	0.1%	.
COc1cc2c(cc1OC)CN(C(=O)CCCOc1ccc(Cl)cc1Cl)CC2	18.0%	16.4µM*	18.4µM*	10.1%	-5.2%
COc1ccc(CCn2c(=O)c3cccnc3n(CC(=O)Nc3ccc(C)c(F)c3)c2=O)cc1OC	.	4.11µM*	20.6µM*	2.9%	.
COc1ccc(N=Nc2c(N)nn(C)c2N)cc1	.	1.6%	-5.2%	.	.
O=C(CSc1nnc(CNC(=O)c2c(F)cccc2F)o1)Nc1ccc2c(c1)OCCO2	14.0%	-19.1%	-25.5%	1.3%	3.2%
Cc1ccc(S(=O)(=O)c2cn(Cc3ccc(F)cc3)c3cc4c(cc3c2=O)OCO4)cc1	?	-15.3%	-0.9%	-1.9%	-8.5%

From PubChem BioAssay
